Data on three compounds can be found in ChEMBL document CHEMBL1961873, “Compounds: GSK PKIS; Assays: Nanosyn kinase panel” (2012).

Test [1] has as its target T1, Mitogen-activated protein kinase 12 (Homo sapiens) (UniProt P53778).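 Note: values are averaged p38gamma kinase inhibition readings, compounds tested at 1 µM.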
T1 sequence (whole entry): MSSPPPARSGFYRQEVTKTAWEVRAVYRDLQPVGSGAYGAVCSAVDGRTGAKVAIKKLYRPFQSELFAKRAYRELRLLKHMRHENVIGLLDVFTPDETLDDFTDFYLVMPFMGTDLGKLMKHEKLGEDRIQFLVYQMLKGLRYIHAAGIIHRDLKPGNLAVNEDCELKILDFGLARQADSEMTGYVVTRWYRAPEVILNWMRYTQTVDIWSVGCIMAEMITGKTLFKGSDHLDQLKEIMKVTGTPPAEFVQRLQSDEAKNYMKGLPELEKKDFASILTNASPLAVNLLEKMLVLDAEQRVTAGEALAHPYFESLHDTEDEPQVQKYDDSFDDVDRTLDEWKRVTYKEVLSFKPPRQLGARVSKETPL
To be noted: at 1 µM.

The target in test [2] is SRSF protein kinase 1 (Homo sapiens) (UniProt Q96SB4). To be noted: at 0.1 µM.
Chain of SRSF protein kinase 1 (Homo sapiens) (Q96SB4 whole entry): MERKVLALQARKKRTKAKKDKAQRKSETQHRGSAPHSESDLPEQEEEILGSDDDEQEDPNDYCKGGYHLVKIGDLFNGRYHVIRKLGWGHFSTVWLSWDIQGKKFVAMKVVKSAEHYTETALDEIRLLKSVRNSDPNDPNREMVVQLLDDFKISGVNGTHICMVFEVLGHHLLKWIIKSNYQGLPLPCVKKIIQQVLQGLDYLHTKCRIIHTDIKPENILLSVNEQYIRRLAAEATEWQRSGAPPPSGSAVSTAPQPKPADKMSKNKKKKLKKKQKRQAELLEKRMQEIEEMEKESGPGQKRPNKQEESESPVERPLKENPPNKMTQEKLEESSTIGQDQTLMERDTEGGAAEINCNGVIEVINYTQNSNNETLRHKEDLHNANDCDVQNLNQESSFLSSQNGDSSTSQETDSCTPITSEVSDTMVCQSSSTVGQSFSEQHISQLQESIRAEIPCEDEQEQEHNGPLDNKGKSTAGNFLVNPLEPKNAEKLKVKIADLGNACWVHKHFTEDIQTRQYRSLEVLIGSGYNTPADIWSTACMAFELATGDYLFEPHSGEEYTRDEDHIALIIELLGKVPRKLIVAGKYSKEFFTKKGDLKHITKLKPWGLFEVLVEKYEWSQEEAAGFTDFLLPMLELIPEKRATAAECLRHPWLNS
Test [3] shares this target. To be noted: at 1 µM.
For test [4], the target named is Phosphatidylinositol 4,5-bisphosphate 3-kinase catalytic subunit alpha isoform (Homo sapiens) (UniProt P42336). To be noted: at 0.1 µM.
Chain of Phosphatidylinositol 4,5-bisphosphate 3-kinase catalytic subunit alpha isoform (Homo sapiens) (P42336 whole entry, canonical isoform): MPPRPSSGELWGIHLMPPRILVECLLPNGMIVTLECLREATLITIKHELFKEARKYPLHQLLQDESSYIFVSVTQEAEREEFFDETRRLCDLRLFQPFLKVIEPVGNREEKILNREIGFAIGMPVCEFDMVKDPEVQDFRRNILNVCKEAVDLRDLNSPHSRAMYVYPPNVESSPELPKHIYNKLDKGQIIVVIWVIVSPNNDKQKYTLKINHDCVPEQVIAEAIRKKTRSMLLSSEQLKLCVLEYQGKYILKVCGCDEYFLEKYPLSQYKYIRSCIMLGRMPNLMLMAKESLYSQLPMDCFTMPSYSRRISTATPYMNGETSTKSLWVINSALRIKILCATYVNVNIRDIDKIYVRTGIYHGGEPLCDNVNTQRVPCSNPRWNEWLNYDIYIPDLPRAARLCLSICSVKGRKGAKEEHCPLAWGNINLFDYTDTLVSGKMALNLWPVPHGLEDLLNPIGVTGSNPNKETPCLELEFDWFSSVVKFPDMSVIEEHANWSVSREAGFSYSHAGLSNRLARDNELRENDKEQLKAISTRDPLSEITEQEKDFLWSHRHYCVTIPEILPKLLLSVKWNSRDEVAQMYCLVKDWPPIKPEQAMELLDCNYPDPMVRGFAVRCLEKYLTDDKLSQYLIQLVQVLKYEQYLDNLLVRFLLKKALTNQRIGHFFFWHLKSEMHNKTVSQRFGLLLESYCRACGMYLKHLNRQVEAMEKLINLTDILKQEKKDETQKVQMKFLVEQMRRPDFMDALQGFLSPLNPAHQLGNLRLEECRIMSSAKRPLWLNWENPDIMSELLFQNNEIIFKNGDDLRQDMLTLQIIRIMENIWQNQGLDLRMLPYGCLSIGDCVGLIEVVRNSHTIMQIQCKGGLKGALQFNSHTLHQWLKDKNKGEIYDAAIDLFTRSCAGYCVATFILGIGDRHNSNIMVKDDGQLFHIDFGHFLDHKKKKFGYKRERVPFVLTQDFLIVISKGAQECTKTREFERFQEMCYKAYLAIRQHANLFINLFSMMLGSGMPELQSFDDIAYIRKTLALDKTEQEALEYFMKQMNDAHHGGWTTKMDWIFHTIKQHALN
Test [5] shares this target. To be noted: at 1 µM.
The target in test [6] is T2, Phosphatidylinositol 4,5-bisphosphate 3-kinase catalytic subunit delta isoform (Homo sapiens) (UniProt O00329).
T2 sequence (whole entry): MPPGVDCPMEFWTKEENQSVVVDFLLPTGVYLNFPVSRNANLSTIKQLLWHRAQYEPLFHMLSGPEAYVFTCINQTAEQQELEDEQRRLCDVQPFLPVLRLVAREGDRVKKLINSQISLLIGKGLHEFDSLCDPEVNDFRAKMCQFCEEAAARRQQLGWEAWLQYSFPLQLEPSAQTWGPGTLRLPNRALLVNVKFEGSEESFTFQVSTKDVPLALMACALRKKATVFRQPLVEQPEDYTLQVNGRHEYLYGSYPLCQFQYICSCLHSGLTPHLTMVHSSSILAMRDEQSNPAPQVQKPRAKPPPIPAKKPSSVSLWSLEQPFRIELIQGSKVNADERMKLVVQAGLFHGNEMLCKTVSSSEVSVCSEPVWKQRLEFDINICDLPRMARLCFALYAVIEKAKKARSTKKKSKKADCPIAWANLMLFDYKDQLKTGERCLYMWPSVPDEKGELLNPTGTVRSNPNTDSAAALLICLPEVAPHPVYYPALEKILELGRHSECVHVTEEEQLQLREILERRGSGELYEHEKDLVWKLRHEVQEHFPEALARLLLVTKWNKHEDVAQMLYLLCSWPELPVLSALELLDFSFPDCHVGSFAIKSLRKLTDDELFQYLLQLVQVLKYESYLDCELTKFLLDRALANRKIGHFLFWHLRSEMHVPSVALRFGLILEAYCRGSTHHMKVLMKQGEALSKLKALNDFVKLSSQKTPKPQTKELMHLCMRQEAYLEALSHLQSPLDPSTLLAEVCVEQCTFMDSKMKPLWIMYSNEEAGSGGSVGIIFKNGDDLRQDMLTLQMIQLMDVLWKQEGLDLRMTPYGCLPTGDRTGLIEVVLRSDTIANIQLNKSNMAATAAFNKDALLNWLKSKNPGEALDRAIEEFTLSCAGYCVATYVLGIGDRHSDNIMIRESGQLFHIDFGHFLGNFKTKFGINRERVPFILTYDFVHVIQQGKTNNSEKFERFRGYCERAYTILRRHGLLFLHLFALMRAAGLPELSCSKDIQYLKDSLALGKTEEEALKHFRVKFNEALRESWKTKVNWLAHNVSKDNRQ
To be noted: at 0.1 µM.

In test [7] the target is T2, Phosphatidylinositol 4,5-bisphosphate 3-kinase catalytic subunit delta isoform (Homo sapiens). To be noted: at 1 µM.
Test [8] addresses Phosphatidylinositol 4-kinase beta (Homo sapiens) (UniProt Q9UBF8). To be noted: at 0.1 µM.
For test [9] the target is unchanged. To be noted: at 1 µM.
The target of test [10] is Sphingosine kinase 1 (Homo sapiens) (UniProt Q9NYA1). To be noted: at 0.1 µM.
Chain of Sphingosine kinase 1 (Homo sapiens) (Q9NYA1 whole entry): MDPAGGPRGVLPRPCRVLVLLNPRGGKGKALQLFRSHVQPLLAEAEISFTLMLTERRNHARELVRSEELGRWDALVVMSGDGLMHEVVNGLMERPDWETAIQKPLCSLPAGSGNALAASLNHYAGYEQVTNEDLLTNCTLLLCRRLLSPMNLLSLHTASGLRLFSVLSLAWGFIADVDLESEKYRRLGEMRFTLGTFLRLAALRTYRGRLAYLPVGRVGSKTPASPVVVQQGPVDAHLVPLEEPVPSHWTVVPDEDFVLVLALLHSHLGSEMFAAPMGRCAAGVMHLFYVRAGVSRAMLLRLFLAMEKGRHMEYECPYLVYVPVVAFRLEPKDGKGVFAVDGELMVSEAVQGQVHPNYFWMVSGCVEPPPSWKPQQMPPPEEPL
For test [11] the target is unchanged. To be noted: at 1 µM.
For test [12], the target named is T3, Sphingosine kinase 2 (Homo sapiens) (UniProt Q9NRA0).
T3 sequence (whole entry): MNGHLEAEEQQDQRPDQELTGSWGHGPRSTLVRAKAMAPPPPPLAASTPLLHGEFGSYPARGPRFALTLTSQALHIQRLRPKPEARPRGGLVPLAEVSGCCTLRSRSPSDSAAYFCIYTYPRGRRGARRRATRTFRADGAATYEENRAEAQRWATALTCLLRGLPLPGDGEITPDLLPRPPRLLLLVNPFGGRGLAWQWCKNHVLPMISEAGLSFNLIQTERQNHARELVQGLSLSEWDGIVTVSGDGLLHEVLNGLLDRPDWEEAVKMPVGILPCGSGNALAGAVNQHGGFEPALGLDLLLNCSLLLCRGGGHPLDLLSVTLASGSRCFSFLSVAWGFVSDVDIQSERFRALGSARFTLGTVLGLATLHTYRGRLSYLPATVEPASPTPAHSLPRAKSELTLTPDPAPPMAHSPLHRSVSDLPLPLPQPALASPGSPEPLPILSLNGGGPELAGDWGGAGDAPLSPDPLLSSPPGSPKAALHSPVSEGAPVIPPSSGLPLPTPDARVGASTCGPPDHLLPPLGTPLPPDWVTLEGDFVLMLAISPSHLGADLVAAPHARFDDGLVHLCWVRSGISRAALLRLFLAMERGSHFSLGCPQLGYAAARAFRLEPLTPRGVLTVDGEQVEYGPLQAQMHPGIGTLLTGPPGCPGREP
To be noted: at 0.1 µM.

For test [13], the target named is T3, Sphingosine kinase 2 (Homo sapiens). To be noted: at 1 µM.
In test [14] the target is Casein kinase II subunit alpha (Homo sapiens) (UniProt P68400). To be noted: at 0.1 µM.
Chain of Casein kinase II subunit alpha (Homo sapiens) (P68400 whole entry, looked up): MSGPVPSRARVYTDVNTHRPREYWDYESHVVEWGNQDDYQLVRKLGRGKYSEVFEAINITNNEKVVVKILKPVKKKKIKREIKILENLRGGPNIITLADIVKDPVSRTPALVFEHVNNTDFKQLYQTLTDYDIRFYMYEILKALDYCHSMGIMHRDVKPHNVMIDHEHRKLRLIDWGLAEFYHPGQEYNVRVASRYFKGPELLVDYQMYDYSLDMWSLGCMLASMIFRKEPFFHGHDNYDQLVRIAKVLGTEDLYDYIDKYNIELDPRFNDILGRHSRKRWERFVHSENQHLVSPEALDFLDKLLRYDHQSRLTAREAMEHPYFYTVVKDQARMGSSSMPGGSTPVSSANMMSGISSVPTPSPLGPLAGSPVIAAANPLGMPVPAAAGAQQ
Test [15] has the same target. To be noted: at 1 µM.
For test [16], the target named is T4, Inhibitor of nuclear factor kappa-B kinase subunit alpha (Homo sapiens) (UniProt O15111).
T4 sequence (whole entry): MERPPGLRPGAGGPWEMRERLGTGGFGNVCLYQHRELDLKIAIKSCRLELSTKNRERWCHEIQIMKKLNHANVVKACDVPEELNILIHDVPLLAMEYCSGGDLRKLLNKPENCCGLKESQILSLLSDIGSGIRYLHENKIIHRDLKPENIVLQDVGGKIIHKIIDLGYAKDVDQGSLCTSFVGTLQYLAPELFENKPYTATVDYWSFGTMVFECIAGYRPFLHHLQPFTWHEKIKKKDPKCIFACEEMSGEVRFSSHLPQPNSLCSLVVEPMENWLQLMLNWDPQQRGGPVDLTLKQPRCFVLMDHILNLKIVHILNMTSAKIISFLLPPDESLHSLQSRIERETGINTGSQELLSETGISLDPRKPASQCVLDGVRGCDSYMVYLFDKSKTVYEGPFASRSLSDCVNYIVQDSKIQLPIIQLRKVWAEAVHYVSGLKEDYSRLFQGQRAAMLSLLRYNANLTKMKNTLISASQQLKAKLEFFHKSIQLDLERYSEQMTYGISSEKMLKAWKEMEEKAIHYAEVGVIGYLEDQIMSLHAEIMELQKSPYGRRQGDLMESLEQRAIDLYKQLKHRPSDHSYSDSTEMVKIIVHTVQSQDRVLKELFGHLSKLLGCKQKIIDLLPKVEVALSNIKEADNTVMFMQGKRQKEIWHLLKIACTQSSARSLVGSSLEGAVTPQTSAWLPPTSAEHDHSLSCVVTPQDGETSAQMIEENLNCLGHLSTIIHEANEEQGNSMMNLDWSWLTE
To be noted: at 0.1 µM.

For test [17], the target named is T4, Inhibitor of nuclear factor kappa-B kinase subunit alpha (Homo sapiens). To be noted: at 1 µM.
Test [18] deals with T5, Inhibitor of nuclear factor kappa-B kinase subunit beta (Homo sapiens) (UniProt O14920).
T5 sequence (whole entry): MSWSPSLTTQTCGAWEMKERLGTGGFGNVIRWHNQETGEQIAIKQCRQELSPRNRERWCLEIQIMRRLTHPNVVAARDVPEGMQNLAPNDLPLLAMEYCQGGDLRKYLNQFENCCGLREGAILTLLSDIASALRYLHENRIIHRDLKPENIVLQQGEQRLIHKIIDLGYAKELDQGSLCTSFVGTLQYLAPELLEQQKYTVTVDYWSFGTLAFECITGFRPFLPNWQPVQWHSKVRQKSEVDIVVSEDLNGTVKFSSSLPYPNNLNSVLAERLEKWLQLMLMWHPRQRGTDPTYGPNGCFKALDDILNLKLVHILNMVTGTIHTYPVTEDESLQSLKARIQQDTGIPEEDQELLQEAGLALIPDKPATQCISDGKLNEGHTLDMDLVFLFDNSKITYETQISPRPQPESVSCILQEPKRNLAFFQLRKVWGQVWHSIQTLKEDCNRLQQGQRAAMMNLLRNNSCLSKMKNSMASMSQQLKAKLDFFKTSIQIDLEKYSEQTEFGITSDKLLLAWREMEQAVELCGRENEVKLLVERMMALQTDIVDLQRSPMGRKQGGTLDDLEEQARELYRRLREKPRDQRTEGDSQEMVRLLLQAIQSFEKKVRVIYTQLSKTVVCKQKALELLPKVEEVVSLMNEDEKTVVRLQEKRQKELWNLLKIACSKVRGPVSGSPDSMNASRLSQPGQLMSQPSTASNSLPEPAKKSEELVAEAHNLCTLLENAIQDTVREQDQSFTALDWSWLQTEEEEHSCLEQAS
To be noted: at 0.1 µM.

Test [19] concerns the target T5, Inhibitor of nuclear factor kappa-B kinase subunit beta (Homo sapiens). To be noted: at 1 µM.
For test [20], the target named is T6, Inhibitor of nuclear factor kappa-B kinase subunit epsilon (Homo sapiens) (UniProt Q14164).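 Note: mean inhibition of IKKε reported, from the GSK PKIS dataset.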
T6 sequence (whole entry): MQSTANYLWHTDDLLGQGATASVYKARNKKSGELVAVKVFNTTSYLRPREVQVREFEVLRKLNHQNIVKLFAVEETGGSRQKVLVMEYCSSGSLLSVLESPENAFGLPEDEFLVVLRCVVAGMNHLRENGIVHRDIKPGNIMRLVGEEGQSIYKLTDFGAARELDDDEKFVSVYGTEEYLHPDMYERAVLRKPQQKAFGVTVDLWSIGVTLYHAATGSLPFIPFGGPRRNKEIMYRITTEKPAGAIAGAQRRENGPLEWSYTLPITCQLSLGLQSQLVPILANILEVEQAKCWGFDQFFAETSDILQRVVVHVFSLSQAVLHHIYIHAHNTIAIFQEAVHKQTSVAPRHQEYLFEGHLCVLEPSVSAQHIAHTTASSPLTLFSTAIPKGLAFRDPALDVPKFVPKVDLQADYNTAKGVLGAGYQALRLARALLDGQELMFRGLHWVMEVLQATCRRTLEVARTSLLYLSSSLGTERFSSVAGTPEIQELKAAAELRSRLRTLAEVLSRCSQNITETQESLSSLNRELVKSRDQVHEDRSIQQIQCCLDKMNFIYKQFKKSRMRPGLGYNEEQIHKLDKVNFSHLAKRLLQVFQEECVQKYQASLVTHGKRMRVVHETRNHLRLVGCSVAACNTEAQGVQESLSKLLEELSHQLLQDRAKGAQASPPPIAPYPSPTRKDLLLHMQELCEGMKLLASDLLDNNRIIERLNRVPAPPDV
To be noted: at 0.1 µM.

Chain of Phosphatidylinositol 4-kinase beta (Homo sapiens) (Q9UBF8 2-816 limits assumed): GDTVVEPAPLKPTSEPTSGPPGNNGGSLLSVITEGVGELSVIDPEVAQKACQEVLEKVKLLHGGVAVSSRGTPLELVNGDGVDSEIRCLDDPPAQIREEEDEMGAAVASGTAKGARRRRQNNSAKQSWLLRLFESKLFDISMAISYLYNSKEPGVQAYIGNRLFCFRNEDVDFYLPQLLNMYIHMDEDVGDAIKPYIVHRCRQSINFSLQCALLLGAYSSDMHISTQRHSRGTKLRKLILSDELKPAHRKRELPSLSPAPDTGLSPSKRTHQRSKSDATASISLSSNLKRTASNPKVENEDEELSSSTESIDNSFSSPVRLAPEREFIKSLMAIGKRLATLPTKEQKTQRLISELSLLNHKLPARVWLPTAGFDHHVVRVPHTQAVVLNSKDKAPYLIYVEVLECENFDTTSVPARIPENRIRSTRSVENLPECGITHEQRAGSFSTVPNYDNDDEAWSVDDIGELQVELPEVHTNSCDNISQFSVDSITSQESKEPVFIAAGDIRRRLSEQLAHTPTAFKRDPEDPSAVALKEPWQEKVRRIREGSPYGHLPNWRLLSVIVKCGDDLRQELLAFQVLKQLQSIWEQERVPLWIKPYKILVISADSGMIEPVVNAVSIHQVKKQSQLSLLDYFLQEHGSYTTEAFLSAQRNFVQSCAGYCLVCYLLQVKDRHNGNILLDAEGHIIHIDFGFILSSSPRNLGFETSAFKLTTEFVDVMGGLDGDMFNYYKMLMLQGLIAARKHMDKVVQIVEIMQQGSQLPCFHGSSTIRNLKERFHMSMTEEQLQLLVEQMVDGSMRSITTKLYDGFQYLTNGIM

As to `CN1CCN(C(=O)c2ccc(NC(=O)Nc3ccc(N(C)c4ccnc(Nc5ccc(CS(C)(=O)=O)cc5)n4)cc3)cc2)CC1`, the inhibition in test [1] is 2.72%; in test [2], -1.98%; in test [3], -1.99%; in test [4], 3.38%; in [5], 2.56%; in test [6] it was 1.78%. Moreover, the inhibition amounted to 4.04% in test [7]; 0.19% in test [8]; 1.27% in [9]; 0% in [10]; 2.73% in test [11]; 0% in test [12]. Moreover, the inhibition is -0.74% in test [13]; 7.1% in [14]; 2.55% in test [15]; 3.61% in test [16]; 9.53% in test [17]; 3.95% in [18]. Besides, the inhibition in [19] was determined as 5.76%; in test [20] it was 4.12%.

As for `Cc1ccc2c(c1)/C(=N/Nc1ccc(S(N)(=O)=O)cc1)C(=O)N2`, the inhibition was -0.05% in test [1]; -2.83% in test [2]; -5.98% in [3]; -1.13% in test [4]; 8.11% in test [5]; 1.23% in test [6]. Besides, the inhibition in test [7] was 2.01%; in test [8] it was 6.34%; in [9] it was 1.81%; in [10], -1.11%; in test [11], 0.07%; in test [12], 0.19%. The inhibition in test [13] is 0.62%; in [14], -2.8%; in test [15], -4.47%; in [16], 8.72%; in test [17], 4.99%; in [18] it was 1.92%. Also, the results for the inhibition in test [19] and in [20] were 1.12% and -5.56%, respectively.

As for `Cc1ccc(C(=O)NC2CC2)cc1-c1ccc2[nH]ncc2c1`, the inhibition in test [1] is -1.96%; in test [2], -0.04%; in test [3] it was 1.22%; in test [4], -3.9%; in [5], -3.53%; in test [6] it was -1.94%. The inhibition in [7] is -0.26%; in test [8], 4.33%; in test [9], -2.52%; in test [10], -0.6%; in test [11], -1.63%; in test [12], -1.1%. For the same compound, the inhibition in test [13] is 0.65%; in test [14] it was -2.79%; in [15], -1.68%; in test [16], 7.28%; in [17] it was -2.31%; in [18] it was -3.22%. Moreover, the results for the inhibition in test [19] and in test [20] were -2.64% and -3.17%, respectively.
